# Data reported in PubChem BioAssay (NCATS).
# Inconclusive results are not listed. Where a call stands in place of a potency, no number is given. The source made the active and inactive calls. Calls come from the whole dose curve; as a rule, active = well fitted curve in the direction sought with a large enough effect; inconclusive = small, poorly fitted or top-dose-only effect, or another doubt; inactive = no such curve, though single readings can be large; an effect the other way counts as inactive or inconclusive.
# Legend:
# [1] = Quantitative High-Throughput drug screen in 47 multiple myeloma cell lines against the NCATS MIPE library collection: ARP1_JJKsccF8 cell viability assay (AID 1918928; note: nearly all actives have a fitted effect of over 40% in size; note: potency is the fitted concentration of half-maximal effect); conditions: ARP1 myeloma cells viability, CellTiter-Glo ATP, 48 h; series mostly up to 45.8 µM
# How it was run: (§1)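 ATP readout (CellTiter-Glo), 48 h drug incubation, 37 °C/5% CO2, 500 cells per well; normalisation to DMSO (100%) and media-only (0%) controls.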
# [2] = Quantitative High-Throughput drug screen in 47 multiple myeloma cell lines against the NCATS MIPE library collection: Karpas620_DSMZ cell viability assay (AID 1918959); conditions: Karpas620 myeloma viability, CellTiter-Glo ATP luminescence, 48 h; series mostly up to 45.8 µM; note: nearly all actives have a fitted effect of over 30% in size; note: potency is the fitted concentration of half-maximal effect
# How it was run: (§2)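 Inhibition of cell viability is measured here. Each line was plated at 500 cells per well, treated with MIPE 4.0 drugs, kept 48 hours at 37C, then assayed for ATP content by CellTiter-Glo luminescence.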
# [3] = Quantitative High-Throughput drug screen in 47 multiple myeloma cell lines against the NCATS MIPE library collection: KMM1_JCRB cell viability assay (AID 1918960); conditions: KMM1 myeloma viability, CellTiter-Glo ATP luminescence, 48 h; series mostly up to 45.8 µM; note: nearly all actives have a fitted effect of over 30% in size; note: potency is the fitted concentration of half-maximal effect
# How it was run: as §1
# [4] = Quantitative High-Throughput drug screen in 47 multiple myeloma cell lines against the NCATS MIPE library collection: KHM11_PLB cell viability assay (AID 1918962); conditions: KHM11 myeloma cell viability, CellTiter-Glo ATP luminescence, 48 h; series mostly up to 45.8 µM; note: nearly all actives have a fitted effect of over 35% in size; note: potency is the fitted concentration of half-maximal effect
# How it was run: as §2
# [5] = Quantitative High-Throughput drug screen in 47 multiple myeloma cell lines against the NCATS MIPE library collection: JIM3_ECACC cell viability assay (AID 1918963; note: nearly all actives have a fitted effect of over 35% in size; note: potency is the fitted concentration of half-maximal effect); conditions: JIM3 myeloma viability, CellTiter-Glo ATP, 48 h; series mostly up to 45.8 µM
# How it was run: as §2
# [6] = Quantitative High-Throughput drug screen in 47 multiple myeloma cell lines against the NCATS MIPE library collection: INA6_PLB cell viability assay (AID 1918965; note: nearly all actives have a fitted effect of over 55% in size; note: potency is the fitted concentration of half-maximal effect); conditions: INA6 myeloma viability, CellTiter-Glo ATP luminescence, 48 h; series mostly up to 45.8 µM
# How it was run: (§3)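 qHTS of the MIPE 4.0 collection: 500 myeloma cells/well, 48 h drug exposure at 37C in 5% CO2, then CellTiter-Glo for 5 min at room temperature before luminescence reading.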
# [7] = Quantitative High-Throughput drug screen in 47 multiple myeloma cell lines against the NCATS MIPE library collection: JJN3_DSMZ cell viability assay (AID 1918966; note: nearly all actives have a fitted effect of over 50% in size; note: potency is the fitted concentration of half-maximal effect); conditions: JJN3 myeloma cells viability, CellTiter-Glo ATP, 48 h; series mostly up to 45.8 µM
# How it was run: (§4)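 Myeloma cells (500 per well) were exposed to MIPE 4.0 compounds by pin transfer and incubated 48 hours at 37C, 5% CO2. Viability was read as ATP by CellTiter-Glo luminescence, normalised to DMSO (100%) and media-only (0%) wells.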
# [8] = Quantitative High-Throughput drug screen in 47 multiple myeloma cell lines against the NCATS MIPE library collection: JIM1_ECACC cell viability assay (AID 1918964; note: potency is the fitted concentration of half-maximal effect); conditions: JIM1 myeloma viability, CellTiter-Glo ATP luminescence, 48 h; series mostly up to 45.8 µM
# How it was run: as §4
# [9] = Quantitative High-Throughput drug screen in 47 multiple myeloma cell lines against the NCATS MIPE library collection: ARD_JJKsccE7 cell viability assay (AID 1918929; note: potency is the fitted concentration of half-maximal effect); conditions: ARD myeloma cell line viability, CellTiter-Glo, 48 h; series mostly up to 45.8 µM
# How it was run: as §4
# [10] = Quantitative High-Throughput drug screen in 47 multiple myeloma cell lines against the NCATS MIPE library collection: Karpas417_ECACC cell viability assay (AID 1918961); conditions: Karpas417 myeloma viability, CellTiter-Glo ATP luminescence, 48 h; viability (% of DMSO): at 45.8 µM (top of the series)
# How it was run: as §3
smiles,measurement,setting,value
O=c1[nH]cnc2c1ncn2[C@H]1CC[C@@H](CO)O1,Potency,[1],inactive
same,Potency,[2],inactive
same,Potency,[3],inactive
same,Potency,[4],inactive
same,Potency,[5],inactive
N[C@@]1(C(=O)O)CS(=O)(=O)[C@H]2[C@H](C(=O)O)[C@H]21,Potency,[1],inactive
same,Potency,[2],inactive
same,Potency,[6],14.8 µM (active)
CC[C@@H]1C=C(C)C[C@H](C)C[C@H](OC)[C@H]2O[C@@](O)(C(=O)C(=O)N3CCCC[C@@H]3C(=O)O[C@H](C(C)=C[C@@H]3CC[C@H](Cl)[C@H](OC)C3)[C@H](C)[C@@H](O)CC1=O)[C@H](C)C[C@H]2OC,Potency,[1],13.2 µM (active)
same,Potency,[3],8.33 µM (active)
same,Potency,[5],18.7 µM (active)
same,Potency,[7],20.9 µM (active)
Oc1ccc(C2CCN(c3ccnc4ccccc34)CC2)cc1O,Potency,[1],23.5 µM (active)
same,Potency,[2],16.6 µM (active)
same,Potency,[4],8.33 µM (active)
same,Potency,[5],11.8 µM (active)
same,Potency,[6],7.43 µM (active)
same,Potency,[7],16.6 µM (active)
c1cc(-c2sc(-c3ccncc3)c(-c3ccncc3)c2-c2ccncc2)ccn1,Potency,[1],inactive
same,Potency,[2],inactive
same,Potency,[6],18.7 µM (active)
same,Potency,[7],16.6 µM (active)
COC[C@@H](c1ccc(C(F)(F)F)cc1)N1CCN(C2(C)CCN(C(=O)c3c(C)ncnc3C)CC2)C[C@H]1C,Potency,[1],inactive
same,Potency,[4],inactive
same,Potency,[6],26.4 µM (active)
COc1cccc([C@@H](C)NCCCc2ccccc2Cl)c1,Potency,[1],inactive
same,Potency,[4],inactive
same,Potency,[5],inactive
same,Potency,[7],inactive
CC(=O)OC1C(C)OC(Oc2c(-c3ccc(O)cc3)oc3cc(O)cc(O)c3c2=O)C(O)C1OC(C)=O (configuration not stated),Potency,[1],inactive
same,Potency,[4],inactive
same,Potency,[5],inactive
same,Potency,[6],9.35 µM (active)
N[C@H](CSC(c1ccccc1)(c1ccccc1)c1ccccc1)C(=O)O,Potency,[1],13.2 µM (active)
same,Potency,[5],10.5 µM (active)
CC(=O)O[C@]1(C(C)=O)CC[C@@H]2[C@@H]3C[C@H](C)C4=CC(=O)CC[C@]4(C)[C@H]3CC[C@@]21C,Potency,[1],26.4 µM (active)
same,Potency,[2],inactive
same,Potency,[3],4.69 µM (active)
same,Potency,[4],inactive
same,Potency,[5],inactive
same,Potency,[6],18.7 µM (active)
same,Potency,[7],20.9 µM (active)
COc1cc(Nc2ncc(F)c(Nc3ccc4c(n3)NC(=O)C(C)(C)O4)n2)cc(OC)c1OC,Potency,[1],5.9 µM (active)
same,Potency,[2],inactive
same,Potency,[5],0.935 µM (active)
CC1(C)CCC[C@@]2(C)[C@@H]1CC[C@@]1(C)OC(=O)C[C@H]21,Potency,[1],inactive
same,Potency,[3],inactive
same,Potency,[4],inactive
same,Potency,[5],inactive
same,Potency,[8],inactive
same,Potency,[7],inactive
COc1cccc2c1CCCC2CCCN1CCN(C2CCCCC2)CC1 (configuration not stated),Potency,[1],18.7 µM (active)
same,Potency,[3],18.7 µM (active)
same,Potency,[4],18.7 µM (active)
same,Potency,[5],23.5 µM (active)
same,Potency,[7],20.9 µM (active)
CC(C)C[C@H](CC(=O)O)C(=O)N[C@@H](Cc1c[nH]c2ccccc12)C(=O)N[C@@H](C)c1ccccc1,Potency,[1],inactive
same,Potency,[3],inactive
same,Potency,[4],inactive
same,Potency,[5],inactive
same,Potency,[7],inactive
CC(C(=O)O)c1ccc(-c2ccccc2)c(F)c1 (configuration not stated),Potency,[9],inactive
same,Potency,[2],inactive
same,Potency,[3],inactive
same,Potency,[6],18.7 µM (active)
same,Potency,[7],inactive
CCN(CC)CCOc1ccc(C(=C(Cl)c2ccccc2)c2ccccc2)cc1,Potency,[1],inactive
same,Potency,[5],inactive
same,Potency,[6],inactive
CCOC1OC(=O)C[C@H]1NC(=O)[C@@H]1CCCN1C(=O)[C@@H](NC(=O)c1ccc(N)c(Cl)c1)C(C)(C)C (some centres not stated),Potency,[9],20.9 µM (active)
same,Potency,[2],4.69 µM (active)
same,Potency,[3],29.6 µM (active)
same,Potency,[10],inactive
same,Potency,[5],inactive
same,Potency,[6],inactive
O=C(Nc1cccc(Br)c1)c1cccc(S(=O)(=O)N2CCCCCC2)c1,Potency,[9],16.6 µM (active)
same,Potency,[2],20.9 µM (active)
same,Potency,[3],16.6 µM (active)
same,Potency,[8],7.43 µM (active)
same,Potency,[7],20.9 µM (active)
O=C(OCC#CCSc1nnc(-c2cccc3ccccc23)o1)c1cc2ccccc2s1,Potency,[9],inactive
same,Potency,[2],inactive
same,Potency,[3],inactive
same,Potency,[4],inactive
same,Potency,[5],inactive
same,Potency,[8],inactive
same,Potency,[6],inactive
